Records with an inconclusive call do not appear. Entries that show only a call come without a potency. Calls of active or inactive are those of the source. The call rests on the fitted dose curve; in most records, active means well fitted cell-killing curve with a large enough effect; inconclusive means small, poorly fitted or top-dose-only effect, or effect the other way; inactive means flat fitted curve, though single readings scatter.
tested on: Tov112D; test: Primary qHTS to identify gynecologic anti-cancer compounds using libraries of approved drugs and bioactive compounds (AID 1345084); conditions: Gynecologic cancer cell panel viability, ATPlite luminescence, 48 h; series mostly up to 57.5 µM; further: nearly all actives have a fitted effect of over 55% in size
Procedure, shortened: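 ATP-based viability (ATPlite), 1,000 cells/well, 16 h pre-incubation, 48 h compound at 37 C, 5% CO2, 15 min RT before read.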
Potency means the concentration at half of the fitted maximal effect.

| Structure (SMILES) | Potency |
| --- | --- |
| CCCCCCCCCCCCCCCC[N+](C)(C)CC | 28.2 µM (active) |
| CCCCOc1cc(C(=O)NCCN(CC)CC)c2ccccc2n1 | inactive |
| Nc1ccc(C(=O)Nc2ccccc2N)cc1 | inactive |
| CCCCCCCCCCOCC(O)CN (stereo not drawn) | inactive |
| Cc1ccccc1C(=O)Nc1ccc(C(=O)N2CCCC(N(C)C)c3ccccc32)cc1 (stereo not drawn) | 8.91 µM (active) |
| O=C1[C@H]2CCCC[C@H]2C(=O)N1CCCCN1CCN(c2nsc3ccccc23)CC1 | inactive |
| Cc1cccc(C)c1NC(=O)CN1CCN(CCCC(c2ccc(F)cc2)c2ccc(F)cc2)CC1 | inactive |
| COc1cc2c(cc1OC)C(C(C(=O)N(CCc1ccc(OC)c(OC)c1OC)CCc1ccc(OC)c(OC)c1OC)c1ccccc1)=NCC2 (stereo not drawn) | inactive |
| Oc1c(I)cc(I)c2cccnc12 | inactive |
| COCc1c(C(C)C)nc(C(C)C)c(/C=C/[C@@H](O)C[C@@H](O)CC(=O)O)c1-c1ccc(F)cc1 | 3.16 µM (active) |
| CC(C)(C)CC(C)(C)c1ccc(O)c(Cc2ccc(Cl)cc2Cl)c1 | inactive |
| CC(C)=CCC1C(=O)N(c2ccccc2)N(c2ccccc2)C1=O | inactive |
| Oc1c(Cl)cc(Cl)cc1Sc1cc(Cl)cc(Cl)c1O | inactive |
| CN1CCC(=C2c3ccccc3Sc3ccccc32)CC1 | inactive |
| CCCCCCCCCCCCCCCC[N+](C)(C)CCN(Cc1ccc(OC)cc1)c1ncccn1 | 20 µM (active) |
| CC(Cc1cccc(C(F)(F)F)c1)NCCOC(=O)c1ccccc1 (stereo not drawn) | inactive |
| COc1cc2c(cc1OC)C(=O)C(CC1CCN(Cc3ccccc3)CC1)C2 (stereo not drawn) | inactive |
| CC(CCc1ccccc1)NCC(O)c1ccc(O)c(C(N)=O)c1 (stereo not drawn) | inactive |

Reference: PubChem BioAssay (NCATS)
